For 31 molecules, growth results are on record in PubChem BioAssay (NCI).

Molecules are shown by their SMILES. Compounds without any hit were thinned out: in the full panel of roughly 83,000, 20% have a hit.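 Single-dose data. Exposure time 48 hours. Values below 10 considered active.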 Calls of active or inactive are those of the source.

For the experiment, the system named is SR leukemia. Description: NCI-60 one-dose screen, 48 h (100 = growth as untreated, 0 = no growth, -100 = all killed). The settings on record: 10 µM unless noted.
Take `CCN(CC)CCN1C(=O)c2cccc3c(/C=C/CN4C(=O)c5cccc6cccc(c56)C4=O)ccc(c23)C1=O`: the growth is 38.6% (inactive).
`CCN1CCN(C(=O)[C@]23CC[C@@H](C)[C@H](C)[C@@H]2C2=CC[C@@H]4[C@@]5(C)C/C(=C/c6cccnc6)C(=O)C(C)(C)[C@@H]5CC[C@@]4(C)[C@]2(C)CC3)CC1`: the growth is -4.44% (active).
`COc1ccc(C2CC(c3cc(OC)c(OC)c(OC)c3)=NO2)cc1OCCCCOc1cc2c(cc1OC)C(=O)N1CCC[C@H]1C=N2` (stereo partly specified): the growth is -18.1% (active).
On to `Cn1c(=O)c2[nH]c(SCC(=O)Nc3ccc(C(=O)/C=C/c4ccccc4Cl)cc3)nc2n(C)c1=O`, for which the growth is 78.1% (inactive).
Consider `CC1(C)N=C(N)N=C(N)N1c1cccc(CCc2ccccc2)c1`, for which the growth was 28.5% (inactive).
Turning to `O=C1c2ccccc2C(=O)c2c1c(C(=O)NCc1ccccc1)c1ccccn21`, the growth is 90.9% (inactive).
For `CC1C(/C=N/NC(N)=S)C(C#N)(C#N)C1(C#N)C#N` (stereo unspecified) the value was 85.6% (inactive).
With `NS(=O)(=O)c1ccc(-c2cc(-c3nnc(SCC(=O)Nc4ccc(C(=O)/C=C/c5ccc(Cl)cc5)cc4)n3-c3ccccc3)c3ccccc3n2)cc1`, the growth is 71.3% (inactive).
Turning to `CC1(C)CC[C@]2(C(=O)N[C@H](CO)Cc3ccccc3)CC[C@]3(C)C(=CC[C@@H]4[C@@]5(C)CCCNC(C)(C)[C@@H]5CC[C@]43C)[C@@H]2C1`, the growth is -5.95% (active).
Next, `CCCCNc1cc(-c2cn[nH]c2-c2cc(C)cc(OC)c2)nc(-c2cccnc2)n1`: 60.1% (inactive); `C/C(=N\O)[C@@H]1CC[C@]2(CO)CC[C@]3(C)[C@H](CC[C@@H]4[C@@]5(C)CCCNC(C)(C)[C@@H]5CC[C@]43C)[C@@H]12`: 12.5% (inactive).
For `CN(C)CCCC1(c2ccc(F)cc2)OCc2cc(-c3cc4ccccc4s3)ccc21` (stereo unspecified), the growth is -15% (active).
On to `C=C(C)[C@@H]1CCC[C@]2(C(=O)O)CC[C@]3(C)[C@@H](CC[C@@H]4[C@@]5(C)C/C(=C/c6ccncc6)C(=O)C(C)(C)[C@@H]5CC[C@]43C)[C@@H]12`, for which the growth is 3.51% (active).
As to `C=Cc1cnc(Nc2ccc(OC)cc2)nc1NCCCNC(=O)C1CCC1`, the growth was 9.88% (active).
`Cc1ccc(CNc2ccc3nc(CCC(C)C)[nH]c3c2)cc1`: the growth was 85.9% (inactive).
On to `O=c1ccc(=O)n(-c2nc(-c3ccc([N+](=O)[O-])cc3)cs2)[nH]1`, for which the growth is 94.5% (inactive).
As to `CC(=O)OC(c1ccccc1)C1CCOC1=O` (stereo unspecified), the growth was 122% (inactive).
For `Cc1ccc(-c2csc(N(C(=O)N3CCN(c4cc5c(cc4F)c(=O)c(C(=O)O)cn5C4CC4)CC3)c3ccccc3)n2)cc1` the value was 20.2% (inactive); for `CCN1CCN(CC(=O)Nc2nc3ccc(NCc4ccc(F)cc4)cc3s2)CC1`, 80.2% (inactive).
Next, `CCOC(=O)c1c(C)nc2c(c1N)CC(=O)N2Cc1ccc(OC)cc1`: 56.2% (inactive); `CCNC(=O)Oc1ccc(/C(=C(/C)Cc2ccc(OC)cc2)c2ccc(OCCN3CCCCC3)cc2)cc1`: -32% (active).
Turning to `C=C(C)[C@@H]1CCC[C@]2(C(=O)N3CCN(C)CC3)CC[C@]3(C)[C@@H](CC[C@@H]4[C@@]5(C)CC/C(=N\NC(=O)c6ccncc6)C(C)(C)[C@@H]5CC[C@]43C)[C@@H]12`, the growth is 7.99% (active).
For `CCCCCCCCCCCCCOC(=O)c1c(C)[nH]c(/C=C2\N=C(c3ccc[nH]3)C=C2OC)c1C` the value was -10.8% (active); for `COc1cccc(/C=C/C(=O)c2cccc(Nc3nc(Nc4ccccc4)nc(Nc4ccccc4)n3)c2)c1`, 42.4% (inactive).
Next, `O=C(C1CCCCC1)[C@@H]1[C@]2(C(=O)NC3CCCCC32)[C@@H]2CCCN2[C@@]12C(=O)NC1CCC(Cl)CC12` (stereo partly specified): -68.6% [100 µM] (active); `N#C/C(=C\c1ccc(-c2cccc(C(F)(F)F)c2)o1)c1ccccc1`: 86.3% (inactive); `COc1cc(C(=O)n2nc(N3CCOCC3)c3cc(-n4cccc4)ccc32)cc(OC)c1OC`: 6.85% (active).
`COC(=O)c1c2c(c(C)[n+]([O-])c1C)C(=O)C(NCc1ccc(OC)cc1)=CC2=O`: the growth was 9.98% (active).
For the molecule `CC1=C(CCC(C)NCc2ccc(OCCCN3CCCCC3)cc2)C(C)(C)CCC1` (stereo unspecified), the growth is -43.4% (active).
For `CN1CCN(CCCOc2cccc3nc(Nc4ccc(F)c(F)c4)ccc23)CC1`, the growth was 0.217% (active).
Consider `CC1(C)CC[C@]23CC[C@]4(C)[C@H](CC[C@@H]5[C@@]6(C)C/C(=C/c7ccncc7)C(=O)C(C)(C)[C@@H]6CC[C@]54C)[C@H]2[C@H]1OC3`, for which the growth was 56.5% (inactive).
